Test results as given in the supplement of paper PMC6555819.

Assays:
Assay in all cases: PBM binding z-score (relative to random genomic background probes); higher = stronger binding; sequences stand for … in GC…GCGATTGACAGCGTAGAATGAAGG
[1] = tested on: FXR:RXRa (NR concentration 270 nM, RXRa partner concentration 90 nM)
In short: (§1)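 Random background probes are the reference for binding z-scores. These scores derive from regression-normalized fluorescence on custom Agilent 4×180K protein-binding microarrays incubated 1 h with ligand-free nuclear receptor dimers. Binding was detected with antibodies against each partner (one per run).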

[2] = tested on: LXRa:RXRa (NR concentration 270 nM, RXRa partner concentration 90 nM)
In short: as §1

[3] = tested on: LXRa homodimer (NR concentration 270 nM)
In short: as §1

[4] = tested on: LXRb:RXRa (NR concentration 270 nM, RXRa partner concentration 90 nM)
In short: as §1

[5] = tested on: LXRb homodimer (NR concentration 270 nM)
In short: as §1

[6] = tested on: PPARa:RXRa (NR concentration 270 nM, RXRa partner concentration 90 nM)
In short: as §1

[7] = tested on: PPARg:RXRa (NR concentration 180 nM, RXRa partner concentration 90 nM)
In short: as §1

[8] = tested on: PPARg:RXRa 270nM:90nM, anti-RXR (NR concentration 270 nM, RXRa partner concentration 90 nM)
In short: as §1

[9] = tested on: PPARg:RXRa 30nM:10nM, anti-RXR (NR concentration 30 nM, RXRa partner concentration 10 nM)
In short: as §1

[10] = tested on: PPARg:RXRa 90nM:30nM, anti-RXR (NR concentration 90 nM, RXRa partner concentration 30 nM)
In short: as §1

Row | Sequence | PBM binding z-score [1] | PBM binding z-score [2] | PBM binding z-score [3] | PBM binding z-score [4] | PBM binding z-score [5] | PBM binding z-score [6] | PBM binding z-score [7] | PBM binding z-score [8] | PBM binding z-score [9] | PBM binding z-score [10]
1 | GGACCGAGGGCATTCGAGTTGATAGCATGGCGAT | 1.26 | 1.86 | -0.0835 | 0.133 | -1.34 | 0.952 | 0.4 | 0.0586 | -0.851 | -0.483
2 | CCTTACGGGCCAAGGTTATAGCACGGGTGGTACG | -0.197 | 0.16 | -0.442 | -0.247 | -0.834 | 0.498 | 0.573 | 0.597 | -0.309 | -0.163
3 | ACAGACAGGTGAGTGAAGGTAAGTCAGCTGGACG | 0.17 | 0.000763 | -0.483 | -0.528 | -0.65 | 0.236 | 0.568 | -0.129 | -0.0839 | -0.0489
4 | CGTCCAAGGTCAAAGGTCAGTGCAGAGATGACGG | 8.41 | 7.01 | 3.67 | 6.47 | 1.91 | 7.1 | 10.5 | 9.08 | 8.16 | 9.41
5 | TCTTGTAGATCACCAGGAGGTTAAGAAAGATCGA | 0.307 | 1.28 | -0.0899 | 0.866 | -0.174 | 1.39 | -0.000569 | 1.19 | 2.45 | 1.52
6 | CCTTACGGGTCACTCCAGGTTATACCATCGGAGT | 4.89 | 7.62 | 2.1 | 5.35 | 0.431 | 4.44 | 3.61 | 3.66 | 1.11 | 2.42
7 | AGTCAAAGTTCACTAGGTAAGGTAAGATTCAGCT | 5.15 | 4.75 | 3.2 | 3 | 1.19 | 4.4 | 6.73 | 5.99 | 3.11 | 5.44
8 | CCAGACAGGTGAAAGGTAACTCAATCTGGTACGC | 0.545 | 0.735 | -0.0709 | 1.09 | -0.161 | 3.43 | 5.5 | 6.13 | 3.94 | 5.99
9 | TCATATAGGTAGAAGGTGAAAGTCGGTGTGGTAA | 1.26 | 1.21 | 0.0834 | 1.16 | -0.0966 | 3.46 | 5.61 | 6.84 | 5.99 | 7.35
10 | CTTCCAAGGTGAACAAGGTCGTTGATTACTATTC | 1.17 | 1.18 | 0.234 | 1.67 | -0.522 | 2.49 | 0.855 | 1.31 | 0.0258 | 0.487
11 | CATACAGGGTCAGCTATGCCAGAGTAGGGACGGC | 4.14 | 2.68 | -0.0915 | 1.98 | 0.359 | 4.21 | 3.53 | 2.58 | 0.968 | 1.77
12 | CATAGTTGGTCAGGAGGTCACACACCGGATATGA | 3.73 | 3.38 | 1.98 | 3.28 | 0.669 | 4.18 | 3.64 | 3.65 | 1.73 | 3.1
13 | CCGACTGGGGCAAAGATTACCATACTCAGTACGA | -0.494 | -0.583 | -0.45 | -0.138 | -1.19 | 1.89 | 4.52 | 5.48 | 3.98 | 6.06
14 | CGAACTAGGTCAAGGACTGTGAATCTCCGCACGC | 3.02 | 2.02 | -0.179 | 1.36 | -0.152 | 4.37 | 7.06 | 6.47 | 4.05 | 5.99
15 | AATACAGGGTCACTAGGCCAGAGGAGGTACGAAT | 5.85 | 4.93 | 0.963 | 3.62 | 1.31 | 5.54 | 8.18 | 6.63 | 3.82 | 5.65
16 | ACAGACAGGTGATGAAGGTTACTCAGGCTATCAT | 0.29 | 0.278 | 0.0459 | 0.276 | -0.288 | 0.714 | 0.777 | 0.381 | 0.107 | 0.0691
17 | ATCTCTGGGTAACAAGTTCAGTGAAAGAGAGGAC | 0.503 | 0.668 | 0.353 | 0.819 | 0.98 | 1.7 | 1.62 | 1.83 | 0.953 | 1.5
18 | AGAACGAGGGCACGCTCAGTTGATAGCAGAGTAG | 0.582 | 0.413 | -0.836 | 0.0167 | -0.804 | 2.06 | 2.08 | 1.64 | 0.279 | 0.796
19 | TCTAGCAGGCCAGAGGGTGACTCAAGAGGTACGG | -0.401 | 0.0114 | -0.795 | -0.373 | -1.42 | 0.54 | 1.05 | 2.1 | 1.99 | 2.19
20 | TAGCCTTGGTCATTCAGGGGCCAGTATAGAAAGC | -0.269 | -0.328 | -0.573 | 0.134 | -0.26 | 0.0582 | -0.0299 | -0.0721 | -0.509 | -0.279
21 | AGAACGAGGGCACGCTGTGTTGATAGCAGAGTAG | 0.77 | 0.377 | -0.602 | 0.159 | -1.07 | 1.92 | 2.14 | 1.81 | 0.262 | 1.12
22 | AGAATGAGGGTACCAAAGATCAGGGAAACGCTTG | -0.148 | 2.43 | -0.475 | 0.326 | -0.167 | 1.18 | 1.28 | 1.52 | 0.506 | 1.19
23 | ATCGAAAGGTCGACGAGGTGATTATACACCGTTT | 4.8 | 3.43 | 0.0538 | 2.93 | 0.337 | 4.39 | 2.85 | 3.08 | 1.22 | 2.14
24 | GCGACTGGGGCATCAGCAGGTTGCCATAACTTAA | -0.664 | -0.697 | -0.615 | -0.443 | -1.37 | 0.348 | 0.434 | 0.229 | -0.762 | -0.301
25 | TCGAGCAGGTTAGGGGCATTCAGAATGGCGTCGA | 0.0413 | 0.102 | -0.285 | 0.523 | -0.591 | 0.89 | -0.117 | 0.183 | 0.0683 | 0.228
